# Measured values reported in PubChem BioAssay.
# Unmarked numbers belong to inactive results. How the calls were made is not given here.
# Target: Pantothenate synthetase (Mycobacterium tuberculosis (strain ATCC 25618 / H37Rv)) (UniProt P9WIL5)
# Assay: Coupled enzyme confirmation of inhibitors against recombinant Mtb PanC (AID 375);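 further: 0% = full reaction with vehicle and 100% = no enzyme background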
# Conditions: coupled enzyme assay; at 10 µM, hits give high values
# Sequence of Pantothenate synthetase (Mycobacterium tuberculosis (strain ATCC 25618 / H37Rv)) (P9WIL5 whole entry, looked up): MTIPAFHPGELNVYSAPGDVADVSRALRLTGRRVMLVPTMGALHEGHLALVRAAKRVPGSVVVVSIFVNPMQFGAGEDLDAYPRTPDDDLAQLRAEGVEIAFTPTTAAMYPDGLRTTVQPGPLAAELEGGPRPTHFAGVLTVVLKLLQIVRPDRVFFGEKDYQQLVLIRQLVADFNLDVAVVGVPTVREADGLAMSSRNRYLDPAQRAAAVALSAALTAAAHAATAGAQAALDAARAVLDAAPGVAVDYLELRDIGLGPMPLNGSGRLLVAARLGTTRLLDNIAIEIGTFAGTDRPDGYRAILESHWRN
row,Structure (SMILES),inhibition [%]
1,Cc1[nH]n2c(=O)cc(Cc3ccccc3)nc2c1C#N,0
2,Cc1cc(/N=C/N(C)C)on1,0
3,C=CCOC(=O)C1=C(C)OC(N)=C(C#N)C1c1ccc2c(c1)OCO2 (stereo not given),9
4,CC(=O)Nc1c(-c2ccc(F)cc2)nc2ccccn12,0
5,CC(=O)NCCC(=O)Nc1ccc(C)c(F)c1,6
6,COc1ccc(-c2nc(N3CCCC3)[nH]c(=O)c2C#N)cc1,0
7,O=C(CSCc1ccccn1)Nc1ccccc1,0
8,CC1CC(C)CN(c2ncnc3c2cnn3-c2ccc(Cl)cc2)C1 (stereo not given),1
9,NC(=O)C1CCN(CC(=O)N2c3ccccc3CCc3ccccc32)CC1,0
10,CCN(CC)C(=O)C1=C(C)Nc2nnnn2C1c1cccnc1 (stereo not given),0
11,CCOC(=O)CSc1nc2ccccc2n1CC(=O)N1CCN(c2ccccc2)CC1,0
12,CCn1nccc1C(=O)Nc1nccs1,5
13,CCOc1ccc(NCCC(=O)c2ccc3c(c2)OCO3)cc1,1
14,CCOC(=O)CSC1=Nc2ccccc2C2=NC(CC(=O)NCc3ccc(OC)cc3)C(=O)N12 (stereo not given),2
15,CN(CC(O)COc1ccc(OCC(O)CN(C)C2CCCCC2)cc1)C1CCCCC1 (stereo not given),4
16,COc1cc(OC)cc(OCC(O)Cn2cnc(-c3ccccc3)c2)c1 (stereo not given),0
17,CC1(C)CC(=O)CC(C)(C)N1OC(=O)c1ccccn1,0
18,COc1ccc(N2CCN(Cc3nc4c(c(=O)[nH]c(=O)n4C)n3CC(C)=O)CC2)cc1,0
19,COc1cccc(NC(=O)CSc2nnc(-c3cccs3)n2C)c1,0
20,CCCc1cc(=O)[nH]c(/N=C(\N)Nc2ccccc2)n1,6

row,Structure (SMILES),inhibition [%]
1,c1ccc2c(c1)Cn1c-2nc2ccccc21,0
2,CN(C1CCCCC1)S(=O)(=O)c1ccc(S(=O)(=O)N2CCCC2)cc1,0
3,Cc1c(C(=O)NCc2ccccn2)sc2nc(-c3ccc(F)cc3)cn12,0
4,COc1ccc(-c2ccc(CCC(=O)O)n2NC(=O)c2cccs2)cc1,0
5,CCCOc1ccc(/C(O)=C2/C(=O)C(=O)N(CCCOC)C2c2ccncc2)cc1 (stereo not given),4
6,COC(=O)C(CC(C)C)NC(=O)CSc1nc(-c2ccccc2)c(C#N)c(=O)[nH]1 (stereo not given),0
7,CCOc1ccccc1Nc1ncnc2ccccc12,6
8,C#CCNc1c(C)c(C)nc2ncnn12,4
9,O=C(Nc1ccc(N2CCOCC2)cc1)c1cc2ccccc2o1,0
10,CC(NC(=O)c1ccco1)C(c1cccs1)N1CCN(c2ccc(F)cc2)CC1 (stereo not given),0
11,COc1cccc(Cn2c(-c3nonc3N)nc3ccccc32)c1,0
12,COc1ccc(C2c3c(-c4ccccc4O)n[nH]c3C(=O)N2CCc2ccc(OC)c(OC)c2)cc1 (stereo not given),0
13,O=C(NC1CC1)c1ccc(S(=O)(=O)NCC2CCCCC2)cc1,0
14,O=C(Cn1c(=O)[nH]n(-c2ccccc2)c1=O)N1CCCc2ccccc21,0
15,CCOC(=O)N1CCN(C(=O)CSc2nnc(-c3cccc(Cl)c3)o2)CC1,0
16,COC(=O)c1cc2ccsc2n1CC(=O)N(C)c1ccccc1,10
17,c1cc2c(cc1C1=Nn3c(nnc3C3CCCCC3)SC1)OCO2,0
18,Cc1cn2c(-c3ccc(Cl)cc3)nnc2s1,0
19,CCCNS(=O)(=O)c1ccc(C(=O)NCC2CCCO2)cc1 (stereo not given),0
20,O=C(O)c1ccc(COc2c(F)c(F)c(F)c(F)c2F)o1,0
